The campaign covered roughly 220,000 compounds. About 2,600 (1.2%) were called active. The list comes from a sample in which actives are over-represented; it also holds similar structures and randomly drawn compounds. Unmarked numbers belong to inactive results.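 Rule for the calls: active = activation above the mean of all tested compounds plus 3 SD, set per screening run (cut at about 8.8% in these data); inactive = the rest.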

This assay has as its target Wee1-like protein kinase (Homo sapiens) (UniProt P30291). The assay is described as follows: compounds stabilizing Wee1-luciferase fusion – cell-based, HeLa, Wee1K328M-luciferase, luminescence, primary screen (AID 1321).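 Note: cells exposed to compound for 20 h before luminescence read; 0% = DMSO alone and 100% = MG132 at 30 µM.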 The conditions noted are these: HeLa Luc-Wee1K328M stability, at 5 µM, active compounds read high, 100% = proteasome inhibitor MG132 effect.
`c1ccc(-n2cccc2)c(N2CCCCC2)c1`: the reporter increase was 3.42%.

On to `C=CCSc1nc(N)cc(=O)[nH]1`, for which the reporter increase is 0.5%.

In the case of `COc1ccc(/C(C)=N/N2CCOCC2)c(O)c1`, the reporter increase was 3.27%.

Turning to `Fc1ccc(COc2cccc(-c3n[nH]c(=S)o3)c2)cc1`, the reporter increase was -0.05%.

As for `CCn1nc(C(=O)OCC(=O)N2c3ccccc3CC2C)c2ccccc2c1=O` (stereo unspecified), the reporter increase was -0.36%.

As to `O=c1c2ccccc2nc(CSc2nnnn2-c2ccccc2)n1-c1ccccc1`, the reporter increase was 5.88%.

In the case of `Cc1cc(C)c2nc(NC(=O)c3ccc4c(c3)OCO4)sc2c1`, the reporter increase was -0.87%.

For `Cc1ccc2[nH]c(=O)c(CN3CCCCC3)c(-c3ccccc3)c2c1`, the reporter increase was 11.8% (active).

In the case of `CCC1=NN2C(=N)/C(=C/c3cc(C)n(-c4ccccc4)c3C)C(=O)N=C2S1`, the reporter increase was 4.73%.

For `O=C(CSc1nnc(-c2cccs2)n1Cc1ccccc1)N1CCc2ccccc2C1`, the reporter increase was 9.02% (active).

As for `O=C(Nc1ccccc1)c1cccnc1Nc1ccccc1`, the reporter increase is -2.05%.

As to `Cc1cccc(OCC(=O)NC(=S)Nc2ccccc2N2CCOCC2)c1`, the reporter increase is 0.28%.

For `CCC(=O)Nc1ccc(C(=O)Nc2cccc(OC)c2)cc1`, the reporter increase is 0.16%.

With `Cc1nnc2n1N=C(c1ccc3c(c1)NC(=O)CO3)CS2`, the reporter increase is -1.74%.

For the compound `CC(NC(=O)C(C)(C)C)C(c1cccs1)N1CCN(Cc2ccccc2)CC1` (stereo unspecified), the reporter increase is -2.56%.

For `CC1(C)CN(c2ccc(-c3ccnc4ncnn34)cc2)C1=O`, the reporter increase was 9.83% (active).

As for `NS(=O)(=O)c1ccc(NC2=CC(c3ccc(F)cc3)N(c3ccc(S(N)(=O)=O)cc3)C2=O)cc1` (stereo unspecified), the reporter increase was 0.72%.

Regarding `Nc1ccccc1SC(C[N+](=O)[O-])c1ccccc1` (stereo unspecified), the reporter increase is -0.08%.

Regarding `O=C(COC(=O)c1ccc(F)cc1F)Nc1ncccn1`, the reporter increase is 0.53%.

For the compound `CCC(C)Cn1c(O)cc2nn(-c3nc4ccccc4s3)c(=O)c-2c1C` (stereo unspecified), the reporter increase was -4.96%.

`CN(C)CCCCCN(C)Cc1cc2ccccc2o1`: the reporter increase was 9.64% (active).

In the case of `CCn1c(SCC(=O)c2ccc3ccccc3c2)nnc1-c1cccs1`, the reporter increase is 4.66%.

Consider `N#Cc1ccccc1Sc1ccccc1C(=O)OCC(=O)NC1CCCCC1`, for which the reporter increase was 2.45%.

With `c1ccc(Nc2nc(-c3ccncc3)cs2)nc1`, the reporter increase was 11.1% (active).

In the case of `Nc1nc(NC(=O)/C=C/c2ccc(F)cc2)nn1-c1ccccc1`, the reporter increase was -3.61%.

Regarding `Cc1ccc(C(=O)Nc2nc(N)n(-c3ccccc3)n2)cc1`, the reporter increase is -0.93%.

Take `CCc1c(C)sc(NC(=O)/C=C/c2ccc3c(c2)OCO3)c1C(=O)OC`: the reporter increase is -2.27%.

Take `N#C/C(=C/c1ccc(-c2ccccc2[N+](=O)[O-])o1)C(=O)NCCN1CCCCC1`: the reporter increase was -2.23%.

In the case of `O=C1CC(Cc2ccc(Cl)cc2)C(=O)N1c1cc(Cl)ccn1` (stereo unspecified), the reporter increase is 2.19%.

Turning to `CCN(CC(=O)NC(=O)NCc1ccccc1)Cc1nc2ccccc2c(=O)[nH]1`, the reporter increase is 10.5% (active).

On to `O=C(O)c1ccc(/C=N/NC(=O)c2ccc(Br)cc2)cc1`, for which the reporter increase was 0.91%.

Regarding `Cn1ccc(NC(=O)Nc2ccc(Cl)cc2)n1`, the reporter increase is 2.1%.

Take `Cc1nc(/N=C(\N)NC(=O)NC2CCCCC2)nc2ccccc12`: the reporter increase is -1.12%.

Take `S=c1nc2ccccc2c2nc(-c3cccnc3)[nH]n12`: the reporter increase was 1.58%.

Regarding `O=c1cc(CSc2ccc(Cl)cc2)nc(N2CCOCC2)[nH]1`, the reporter increase is 4.27%.

As to `Cc1ccc(NC(=O)CCN2CCc3ccccc3C2)cc1`, the reporter increase is 0.24%.

As to `O=C(O)CCCCc1nc2ccccc2s1`, the reporter increase was 1.81%.

Regarding `COc1ccc(F)cc1S(=O)(=O)N1CCCCC1`, the reporter increase is 2.94%.

On to `COc1ccccc1P(=O)(c1ccccc1)c1ccccc1NC(C)=O` (stereo unspecified), for which the reporter increase was 0.01%.

As for `O=C(Nc1cc(C(F)(F)F)ccc1Cl)C(=O)N1CCCCC1`, the reporter increase is 0.04%.

Take `CN1CCN(c2ccc(CNS(=O)(=O)c3cccc(F)c3)cc2)CC1`: the reporter increase was -0.49%.

As to `CCc1ccc(S(=O)(=O)Nc2ccc(C)c(NS(C)(=O)=O)c2)cc1`, the reporter increase was -2.18%.

For the compound `O=[N+]([O-])c1cccc2ncccc12`, the reporter increase is -1.36%.

As for `CCOC(=O)[C@H]1CCC[C@@H](NS(=O)(=O)c2ccc(NC(C)=O)cc2)C1`, the reporter increase is 0.32%.

Take `Cc1ccc2nc(C)c3c(c2c1)N(c1ccccc1)CC3`: the reporter increase was 2.22%.

Turning to `Cc1ccc(/C=N/NC(=S)Nc2cccc(S(=O)(=O)N(C)C)c2)o1`, the reporter increase is 9.21% (active).

On to `O=C(CSc1nn(-c2ccc(F)cc2)c(=S)s1)NC1CCS(=O)(=O)C1` (stereo unspecified), for which the reporter increase was 0.51%.

As to `Cc1ccc(CC2CC(=O)N(c3nc(C)cc(C)n3)C2=O)cc1` (stereo unspecified), the reporter increase was -2.45%.

For the compound `NC1=NC(=O)C(Cc2cccc(Cl)c2)S1` (stereo unspecified), the reporter increase was -3.99%.

In the case of `Brc1ccc(-c2n(-c3ccccn3)c3ccccc3[n+]2-c2ccccn2)cc1`, the reporter increase is 3.34%.

Regarding `O=C(N/N=C/c1ccc(OCC2COCCO2)cc1)c1ccc(Br)cc1` (stereo unspecified), the reporter increase is 10.9% (active).

`Cn1cc(S(=O)(=O)NC(c2ccccc2)c2ccccc2)c(=O)n(C)c1=O`: the reporter increase is -2.84%.

`CCCSc1ncccc1C(=O)O`: the reporter increase is 5.65%.

For `CN(C)c1ccnc(Nc2ccc(F)cc2)c1C#N`, the reporter increase is 4.88%.

As for `Cc1nnc(CN(C)Cc2cn[nH]c2-c2ccc(-c3ccccc3)cc2)o1`, the reporter increase was 10.8% (active).

As to `c1csc(-c2nnc(COc3ncnc4sccc34)o2)c1`, the reporter increase is 1.62%.

With `COc1ccc(NS(=O)(=O)c2ccc(N3CCOCC3)c(NC(=O)c3ccccc3Br)c2)cc1`, the reporter increase is 0.37%.

Consider `CC(C)(C)NC(=O)CN(C(=O)c1csnn1)c1ccccc1-c1ccccc1`, for which the reporter increase is 10.2% (active).

Take `N/C(=N\OC(=O)c1cc(-c2ccccc2)nc2ccccc12)c1ccncc1`: the reporter increase was 2.66%.

For `COc1ccc(-n2ncc3c(N4CCCc5ccccc54)ncnc32)cc1`, the reporter increase is 3.61%.

Regarding `COc1ccc(NC(=O)/C(Cl)=C(/Cl)S(=O)Cc2ccc(C)cc2)cn1` (stereo unspecified), the reporter increase is 11% (active).

In the case of `CC(=O)Nc1ccc(S(=O)(=O)NC(C)C(=O)OCC(=O)NC2CCCC2)cc1` (stereo unspecified), the reporter increase was 11.2% (active).

As for `O=c1ccnc(Nc2ccc(Cl)cc2)[nH]1`, the reporter increase is 1.16%.

Consider `Cc1ccc(NC(=O)OCc2cncs2)cc1`, for which the reporter increase was 2.2%.

For the compound `C/C=C/c1ccc(OCCCCN2CCC(C)CC2)c(OC)c1`, the reporter increase is 28.9% (active).

As for `Nc1ccc(C(=O)NCc2ccccc2)cc1`, the reporter increase was 2.22%.

Turning to `CC(C)c1ccc(C(=O)NCCCc2ccccc2)cc1`, the reporter increase was -2.16%.

With `CC1CC(=O)Nc2ccccc2N1S(=O)(=O)c1cccs1` (stereo unspecified), the reporter increase was 4.07%.

In the case of `CCN1CCN(CC(=O)Nc2sc3c(c2C#N)CCC3)CC1`, the reporter increase is -0.82%.

Consider `O=C(Nc1ccccc1)Nc1ccc(C(F)(F)F)cn1`, for which the reporter increase is 0.31%.

As for `CC1=NOC(=O)/C1=C\c1ccccc1`, the reporter increase was -0.32%.

For the compound `CN1CCN(c2cc3c(cc2F)c(=O)c(C(=O)O)cn3CCF)CC1`, the reporter increase is -0.92%.

As to `COc1ccc(C(C)=O)cc1COc1ccc(Cl)c(C)c1`, the reporter increase was 1.76%.

`COc1cccc2sc(NNC(=O)c3nc4ccccc4s3)nc12`: the reporter increase was 1.43%.

Regarding `COc1ccc(OCC(=O)OCC(=O)Nc2ccc(S(=O)(=O)N3CCCCC3)cc2)cc1`, the reporter increase is -0.17%.

For `CCCC1=Nc2cc(C(=O)NCc3ccco3)ccc2Sc2ccccc21`, the reporter increase is 11.6% (active).

For the compound `O=C(Nc1ccc(F)cc1)c1cc2c(s1)CCCC2`, the reporter increase was 16.5% (active).

Consider `O=S(=O)(c1ccccc1)N1CN(Cc2ccc(F)cc2)c2nc3ccccc3nc21`, for which the reporter increase was 2.39%.

Turning to `COc1ccc(C2c3ccc(O)cc3Oc3ncn(CCCO)c(=N)c32)cc1OC` (stereo unspecified), the reporter increase is 2.84%.

`CC(C)=NN1C(=O)c2ccccc2NC1(C)C`: the reporter increase is 2.65%.

For the compound `COc1ccc2nc(Nc3nc4cc5c(cc4s3)OCCO5)sc2c1`, the reporter increase was 0.78%.

Take `NS(=O)(=O)c1ccc(CNC(=O)c2cnccn2)cc1`: the reporter increase was 3.73%.

Consider `O=C(NCc1ccccc1)c1ccc(S(=O)(=O)Nc2cccc(C(F)(F)F)c2)cc1`, for which the reporter increase was -0.38%.

For `S=c1[nH]nc(-c2ccncc2)n1/N=C/c1ccccc1Cl`, the reporter increase was -0.32%.

For `O=C(Nc1ccccc1)C1CC(=O)n2c(nc3ccccc32)N1` (stereo unspecified), the reporter increase was -0.1%.

On to `O=C(CC1CCCCC1)NCc1ccc(F)cc1`, for which the reporter increase is 8.97% (active).

In the case of `Cc1csc(/N=C/N(C)C)c1C#N`, the reporter increase is -2.57%.

With `O=C(CNC(=O)c1cc2c(s1)CCC2)Nc1ccccc1Br`, the reporter increase is 5.95%.

Consider `O=C(Nc1cccc(C(F)(F)F)c1)c1ccc(N2CCNCC2)c([N+](=O)[O-])c1`, for which the reporter increase is 1.22%.

Regarding `COc1ccc(CN2C(=O)C(C)S/C2=N/N=C/c2ccco2)cc1` (stereo unspecified), the reporter increase is 5.4%.

Regarding `COc1cccc(OCCOc2cccc(/C=N/n3cnnc3)c2)c1`, the reporter increase is 10.7% (active).

Regarding `CCCCC(CC)CNC(=O)CCCCn1c(=O)[nH]c2ccsc2c1=O` (stereo unspecified), the reporter increase was 20% (active).

As to `Cc1ccc(C(=O)OC(C)CN2CCOCC2)cc1` (stereo unspecified), the reporter increase is 2.34%.

With `Cc1ccsc1C(C(=O)NC1CCCCC1)N(C(=O)Cc1cccs1)C1CC1` (stereo unspecified), the reporter increase is -1.86%.

With `O=C(CSc1ccccc1F)NC1CCS(=O)(=O)C1` (stereo unspecified), the reporter increase was 12.3% (active).

For the compound `O=C(CCN1c2ccccc2Sc2ccccc21)Nc1ccccc1`, the reporter increase was 0.76%.

The values above are taken from PubChem BioAssay AID1321 (The Scripps Research Institute Molecular Screening Center, 2008).
